Data reported in the supplement of paper PMC10849652.
Of roughly 8,800 targets only a part is listed; those with a hit were picked by preference. About 0.5% of all pairs of compound and target were hits. A number with no mark means an inactive call.

How the values were obtained:
Test in all cases: log2 fold change, soluble protein after heating vs DMSO (PISA); higher = thermal stabilisation; K562 lysate, 10 uM; active = over 0.2 and 3.5 SD of the protein, either way, in both replicates (recomputed)
pictilisib = compound: CS(=O)(=O)N1CCN(Cc2cc3nc(-c4cccc5[nH]ncc45)nc(N4CCOCC4)c3s2)CC1 [pictilisib]
Outline: (§1)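 A 30 min treatment with 10 μM compound was applied to crude K562 extract at 1 mg/mL protein in PBS pH 7.4 with 1 mM MgCl2. Heating for 3 min spanned 48°C-58°C, after which aliquots were pooled, adjusted to 0.5% NP-40 at 4°C and spun at 21,000xg for 90 min. TMTpro 16plex LC-MS/MS of the supernatant, with channel sums equalised, gave values recorded as log-two fold change in thermal stability against solvent controls, from duplicates.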

crizotinib = compound: C[C@@H](Oc1cc(-c2cnn(C3CCNCC3)c2)cnc1N)c1c(Cl)ccc(F)c1Cl [crizotinib]
Outline: as §1

[1] = compound: C[C@H](C1=CC=C(C=C1)C(=O)NC2=C3C=CNC3=NC=C2)N
Outline: as §1

duvelisib = compound: C[C@H](Nc1ncnc2nc[nH]c12)c1cc2cccc(Cl)c2c(=O)n1-c1ccccc1 [duvelisib]
Outline: as §1

gandotinib = compound: Cc1cc(Nc2cc(CN3CCOCC3)c3nc(C)c(Cc4ccc(Cl)cc4F)n3n2)n[nH]1 [gandotinib]
Outline: as §1

tozasertib = compound: Cc1cc(Nc2cc(N3CCN(C)CC3)nc(Sc3ccc(NC(=O)C4CC4)cc3)n2)n[nH]1 [tozasertib]
Outline: as §1

doramapimod = compound: Cc1ccc(-n2nc(C(C)(C)C)cc2NC(=O)Nc2ccc(OCCN3CCOCC3)c3ccccc23)cc1 [doramapimod]
Outline: as §1

bafetinib = compound: Cc1ccc(NC(=O)c2ccc(CN3CC[C@H](N(C)C)C3)c(C(F)(F)F)c2)cc1Nc1nccc(-c2cncnc2)n1 [bafetinib]
Outline: as §1

[2] = compound: Cc1cccc(CC(=O)N2CCc3c2ccc(-c2cn(C)c4ncnc(N)c24)c3F)n1
Outline: as §1

dasatinib = compound: Cc1nc(Nc2ncc(C(=O)Nc3c(C)cccc3Cl)s2)cc(N2CCN(CCO)CC2)n1 [dasatinib]
Outline: as §1

[3] = compound: Cn1cc(-c2ccc3c(c2)CCN3C(=O)Cc2cccc(C(F)(F)F)c2)c2c(N)ncnc21
Outline: as §1

quisinostat = compound: Cn1cc(CNCC2CCN(c3ncc(C(=O)NO)cn3)CC2)c2ccccc21 [quisinostat]
Outline: as §1

[4] = compound: NC(=O)Nc1cc(-c2cccc(F)c2)sc1C(=O)N[C@H]1CCCNC1
Outline: as §1

lapatinib = compound: CS(=O)(=O)CCNCc1ccc(-c2ccc3ncnc(Nc4ccc(OCc5cccc(F)c5)c(Cl)c4)c3c2)o1 [lapatinib]
Outline: as §1

nilotinib = compound: Cc1cn(-c2cc(NC(=O)c3ccc(C)c(Nc4nccc(-c5cccnc5)n4)c3)cc(C(F)(F)F)c2)cn1 [nilotinib]
Outline: as §1

[5] = compound: Cc1nc(Nc2n[nH]c3c2CN(C(=O)N[C@H](CN(C)C)c2ccccc2)C3(C)C)c2sccc2n1
Outline: as §1

[6] = compound: Cc1ncc(-c2ccnc(Nc3ccc(S(C)(=O)=O)cc3)n2)n1C(C)C
Outline: as §1

tipifarnib = compound: Cn1cncc1[C@@](N)(c1ccc(Cl)cc1)c1ccc2c(c1)c(-c1cccc(Cl)c1)cc(=O)n2C [tipifarnib]
Outline: as §1

[7] = compound: NC(=O)c1cnc(N[C@@H]2CCCC[C@@H]2N)nc1Nc1cccc(-n2nccn2)c1
Outline: as §1

[8] = compound: NC1(c2ccc(-c3nc4ccn5c(=O)[nH]nc5c4cc3-c3ccccc3)cc2)CCC1
Outline: as §1

Sequence of UniProt Q9NYQ8 (Q9NYQ8 whole entry, looked up): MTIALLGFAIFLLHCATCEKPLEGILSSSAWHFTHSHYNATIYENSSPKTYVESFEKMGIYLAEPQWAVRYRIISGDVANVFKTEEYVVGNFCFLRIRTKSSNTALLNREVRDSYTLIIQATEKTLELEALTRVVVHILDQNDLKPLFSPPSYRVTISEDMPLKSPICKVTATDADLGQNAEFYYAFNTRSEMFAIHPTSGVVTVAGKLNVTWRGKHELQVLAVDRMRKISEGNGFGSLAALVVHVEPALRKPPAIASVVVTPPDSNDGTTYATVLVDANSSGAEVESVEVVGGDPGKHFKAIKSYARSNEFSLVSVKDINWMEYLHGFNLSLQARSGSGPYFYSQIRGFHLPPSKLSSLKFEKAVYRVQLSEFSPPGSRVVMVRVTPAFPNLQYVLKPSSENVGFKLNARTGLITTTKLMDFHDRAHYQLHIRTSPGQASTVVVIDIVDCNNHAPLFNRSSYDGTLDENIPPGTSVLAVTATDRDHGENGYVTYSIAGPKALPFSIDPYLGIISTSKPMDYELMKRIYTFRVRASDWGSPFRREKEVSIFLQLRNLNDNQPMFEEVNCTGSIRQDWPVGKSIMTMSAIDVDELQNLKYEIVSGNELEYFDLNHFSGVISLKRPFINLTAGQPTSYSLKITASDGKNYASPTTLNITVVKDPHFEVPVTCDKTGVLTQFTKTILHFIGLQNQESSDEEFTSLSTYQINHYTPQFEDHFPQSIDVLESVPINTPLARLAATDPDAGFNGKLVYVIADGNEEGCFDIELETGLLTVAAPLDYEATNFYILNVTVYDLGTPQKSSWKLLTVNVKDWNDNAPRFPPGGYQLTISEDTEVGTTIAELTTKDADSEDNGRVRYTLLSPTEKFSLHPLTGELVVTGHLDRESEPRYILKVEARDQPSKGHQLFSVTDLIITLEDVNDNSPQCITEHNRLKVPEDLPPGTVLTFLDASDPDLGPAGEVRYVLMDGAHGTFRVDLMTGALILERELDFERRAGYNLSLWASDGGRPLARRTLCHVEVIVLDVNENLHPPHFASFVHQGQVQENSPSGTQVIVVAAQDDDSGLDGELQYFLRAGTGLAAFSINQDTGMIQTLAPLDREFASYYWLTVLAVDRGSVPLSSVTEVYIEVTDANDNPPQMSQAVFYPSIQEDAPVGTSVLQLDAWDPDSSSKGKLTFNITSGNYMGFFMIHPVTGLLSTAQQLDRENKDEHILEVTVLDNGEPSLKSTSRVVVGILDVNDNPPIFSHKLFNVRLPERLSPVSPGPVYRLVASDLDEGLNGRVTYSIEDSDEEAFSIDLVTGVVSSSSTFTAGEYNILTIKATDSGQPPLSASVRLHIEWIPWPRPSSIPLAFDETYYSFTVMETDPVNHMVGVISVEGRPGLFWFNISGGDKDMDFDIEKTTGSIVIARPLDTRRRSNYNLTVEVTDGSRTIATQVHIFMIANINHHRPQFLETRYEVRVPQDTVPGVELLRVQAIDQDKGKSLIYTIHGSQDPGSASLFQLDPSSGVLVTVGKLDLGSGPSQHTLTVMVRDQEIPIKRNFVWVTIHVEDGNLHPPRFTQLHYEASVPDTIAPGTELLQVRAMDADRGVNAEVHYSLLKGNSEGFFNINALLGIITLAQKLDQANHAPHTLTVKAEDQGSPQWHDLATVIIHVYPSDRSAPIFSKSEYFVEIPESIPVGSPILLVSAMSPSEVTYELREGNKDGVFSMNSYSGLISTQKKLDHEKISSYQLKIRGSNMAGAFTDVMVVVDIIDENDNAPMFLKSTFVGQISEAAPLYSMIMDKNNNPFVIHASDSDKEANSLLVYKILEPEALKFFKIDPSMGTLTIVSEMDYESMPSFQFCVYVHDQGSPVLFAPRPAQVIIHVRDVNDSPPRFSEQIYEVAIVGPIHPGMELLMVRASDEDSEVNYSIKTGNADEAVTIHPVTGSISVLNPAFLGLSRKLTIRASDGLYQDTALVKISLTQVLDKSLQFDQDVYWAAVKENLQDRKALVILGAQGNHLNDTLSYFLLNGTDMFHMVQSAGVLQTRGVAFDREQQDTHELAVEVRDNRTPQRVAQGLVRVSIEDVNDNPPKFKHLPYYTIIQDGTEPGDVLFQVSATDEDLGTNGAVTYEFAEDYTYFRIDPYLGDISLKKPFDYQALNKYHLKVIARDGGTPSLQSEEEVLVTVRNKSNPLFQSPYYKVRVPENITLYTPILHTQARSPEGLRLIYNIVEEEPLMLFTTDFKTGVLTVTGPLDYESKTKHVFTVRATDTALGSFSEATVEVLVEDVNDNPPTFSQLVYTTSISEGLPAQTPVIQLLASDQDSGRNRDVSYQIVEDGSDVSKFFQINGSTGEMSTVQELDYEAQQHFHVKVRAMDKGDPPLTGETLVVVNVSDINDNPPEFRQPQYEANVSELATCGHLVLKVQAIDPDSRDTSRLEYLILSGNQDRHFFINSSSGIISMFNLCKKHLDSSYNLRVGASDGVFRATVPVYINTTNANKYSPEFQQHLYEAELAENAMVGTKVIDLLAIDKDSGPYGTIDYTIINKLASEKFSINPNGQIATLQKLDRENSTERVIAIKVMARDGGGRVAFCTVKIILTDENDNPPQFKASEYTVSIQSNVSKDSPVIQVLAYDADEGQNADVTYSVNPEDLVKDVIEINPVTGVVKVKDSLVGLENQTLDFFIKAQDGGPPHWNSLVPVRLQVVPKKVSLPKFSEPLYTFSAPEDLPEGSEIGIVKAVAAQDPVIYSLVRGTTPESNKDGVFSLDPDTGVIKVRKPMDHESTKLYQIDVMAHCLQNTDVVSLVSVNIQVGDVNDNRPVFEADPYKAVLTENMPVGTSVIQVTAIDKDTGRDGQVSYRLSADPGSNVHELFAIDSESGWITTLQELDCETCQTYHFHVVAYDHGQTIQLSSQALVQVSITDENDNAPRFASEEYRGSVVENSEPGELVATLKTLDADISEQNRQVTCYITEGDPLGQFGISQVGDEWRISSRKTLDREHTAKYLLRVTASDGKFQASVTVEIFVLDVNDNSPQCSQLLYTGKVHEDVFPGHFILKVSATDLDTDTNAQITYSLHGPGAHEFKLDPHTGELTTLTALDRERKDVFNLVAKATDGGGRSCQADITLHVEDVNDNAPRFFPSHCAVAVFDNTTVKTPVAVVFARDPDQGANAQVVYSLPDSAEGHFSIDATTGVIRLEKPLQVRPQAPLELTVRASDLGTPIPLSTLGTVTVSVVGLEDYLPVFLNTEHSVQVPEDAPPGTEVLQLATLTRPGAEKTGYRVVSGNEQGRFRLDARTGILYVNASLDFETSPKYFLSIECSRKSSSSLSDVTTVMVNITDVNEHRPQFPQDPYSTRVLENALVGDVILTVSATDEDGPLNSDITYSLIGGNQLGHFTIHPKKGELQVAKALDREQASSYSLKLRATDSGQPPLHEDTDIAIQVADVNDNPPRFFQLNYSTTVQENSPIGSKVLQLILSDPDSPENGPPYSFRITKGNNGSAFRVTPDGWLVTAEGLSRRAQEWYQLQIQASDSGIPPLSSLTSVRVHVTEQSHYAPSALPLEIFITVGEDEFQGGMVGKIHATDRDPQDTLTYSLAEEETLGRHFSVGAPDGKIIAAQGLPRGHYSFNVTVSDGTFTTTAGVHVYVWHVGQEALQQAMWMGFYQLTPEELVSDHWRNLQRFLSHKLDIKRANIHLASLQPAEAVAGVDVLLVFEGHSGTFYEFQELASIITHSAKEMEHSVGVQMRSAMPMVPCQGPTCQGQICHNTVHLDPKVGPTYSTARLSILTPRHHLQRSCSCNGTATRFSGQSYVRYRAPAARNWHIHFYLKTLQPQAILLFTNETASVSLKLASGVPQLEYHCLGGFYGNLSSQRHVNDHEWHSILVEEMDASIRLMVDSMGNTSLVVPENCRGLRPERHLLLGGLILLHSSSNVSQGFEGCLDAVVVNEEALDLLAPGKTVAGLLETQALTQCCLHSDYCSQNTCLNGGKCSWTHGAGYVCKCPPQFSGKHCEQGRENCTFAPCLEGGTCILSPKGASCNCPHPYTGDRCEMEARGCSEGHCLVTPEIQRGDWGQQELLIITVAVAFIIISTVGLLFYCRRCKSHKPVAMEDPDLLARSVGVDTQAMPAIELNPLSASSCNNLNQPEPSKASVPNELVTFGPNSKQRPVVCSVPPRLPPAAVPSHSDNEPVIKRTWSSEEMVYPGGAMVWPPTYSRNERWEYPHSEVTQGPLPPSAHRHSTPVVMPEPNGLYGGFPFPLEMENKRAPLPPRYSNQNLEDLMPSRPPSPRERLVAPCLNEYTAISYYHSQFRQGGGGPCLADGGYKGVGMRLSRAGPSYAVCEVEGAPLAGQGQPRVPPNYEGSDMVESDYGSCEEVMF
Sequence of UniProt Q9UET6 (Q9UET6 whole entry, looked up): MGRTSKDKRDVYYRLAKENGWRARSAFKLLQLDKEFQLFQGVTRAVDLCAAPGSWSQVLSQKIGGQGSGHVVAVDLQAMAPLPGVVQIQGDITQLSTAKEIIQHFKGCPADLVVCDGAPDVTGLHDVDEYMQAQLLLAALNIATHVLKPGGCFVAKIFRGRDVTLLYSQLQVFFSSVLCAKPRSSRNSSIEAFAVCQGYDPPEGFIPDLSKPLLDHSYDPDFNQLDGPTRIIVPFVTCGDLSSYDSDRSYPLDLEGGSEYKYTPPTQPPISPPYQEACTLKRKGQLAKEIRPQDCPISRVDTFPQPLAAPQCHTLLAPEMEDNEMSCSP

| Target | log2 fold change (pictilisib) | log2 fold change (crizotinib) | log2 fold change [1] | log2 fold change (duvelisib) | log2 fold change (gandotinib) | log2 fold change (tozasertib) | log2 fold change (doramapimod) | log2 fold change (bafetinib) | log2 fold change [2] | log2 fold change (dasatinib) | log2 fold change [3] | log2 fold change (quisinostat) | log2 fold change [4] | log2 fold change (lapatinib) | log2 fold change (nilotinib) | log2 fold change [5] | log2 fold change [6] | log2 fold change (tipifarnib) | log2 fold change [7] | log2 fold change [8] |
| --- | --- | --- | --- | --- | --- | --- | --- | --- | --- | --- | --- | --- | --- | --- | --- | --- | --- | --- | --- | --- |
| EWSR1 (UniProt H7BY36) | 0.071 | -0.042 | 0.07 | -0.011 | -0.167 | 0.01 | -0.066 | 0.293 | 0.019 | -0.104 | -0.025 | 0.112 | 0.118 |  |  |  |  |  |  |  |
| FAT2 (UniProt Q9NYQ8) | -0.015 | -0.512 | -0.366 |  | 0.182 | 0.055 | -0.094 | -0.244 | 0.407 |  |  | -0.978 (active) | 0.36 | -0.027 | -0.086 | 0.086 | 0.014 | -0.028 | 0.025 | -0.087 |
| FTSJ1 isoform 2 (UniProt Q9UET6) |  |  | -0.129 |  | 0.077 | -0.175 |  |  | 0.079 |  |  |  |  | 0.013 |  |  |  |  | -0.019 |  |
